# High-throughput results deposited in PubChem BioAssay by National Center for Advancing Translational Sciences (NCATS).
# Most compounds without a hit are left out; they make up all but 10% or so of the library.
# HP1b chromo inh – blocks HP1-beta chromodomain binding to methylated histone tails; AlphaScreen HP1-beta / biotin-H3K9me3 peptide binding; AID 540317; Potency, µM (highest dose often 114 µM), for inactives: top-dose activity change, negative = inhibition, hits mostly inhibitors; hit rate 0.56% among 390,000; P83916; further: potency means the concentration at half of the fitted maximal effect; nearly all actives have a fitted effect of over 70% in size
#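 Compound inhibition of the preformed complex between 50 nM HP1-beta and 50 nM biotinylated H3K9me3 peptide was read by AlphaScreen. Buffer was PBS pH 7.4 with 0.01% Tween-20. Incubations ran 30 min at room temperature, with 10 ug/mL donor/acceptor beads.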
# G9a block – inhibitors of human histone lysine methyltransferase G9a; Q96KQ7; G9a H3K9 monomethylation, AlphaScreen, 2 h; Potency, µM (doses to about 102 µM), for inactives: at the top dose activity, negative = inhibition, hits mostly inhibitors; hit rate 8.8% among 350,000; further: potency means the concentration at half of the fitted maximal effect; on the % scale 0 is the no-effect control and ±100 the full control effect; nearly all actives have a fitted effect of over 75% in size
#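 G9a (20 nM) was preincubated 15 min with compound, then reacted 2 h at room temperature with 500 nM biotin-H3K9 peptide and 20 µM SAM. Monomethyl-H3K9 detected by AlphaScreen using anti-H3K9me1 antibody.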
# BAZ2B block – inhibitors of human BAZ2B bromodomain. AlphaScreen BAZ2B-H3K14Ac peptide displacement. AID 504333. hit rate 4.4% among 360,000. Potency, µM (series often up to 114 µM), inactives show at the highest dose activity change, negative = inhibition, hits mostly inhibitors; further: potency means the concentration at half of the fitted maximal effect; on the % scale 0 is the no-effect control and ±100 the full control effect; nearly all actives have a fitted effect of over 60% in size
#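 Inhibition is scored as reduced AlphaScreen emission. The BAZ2B/b-H3(5-23)K14Ac complex (50 nM each) in PBS pH 7.4, 0.01% Tween-20 meets compound (up to 110 uM) for 30 min at RT before bead addition.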
# JMJD2A Tudor – JMJD2A Tudor domain (human) inhibition; hit rate 4.4% among 390,000; AlphaScreen JMJD2A-Tudor / H3K4me3 peptide binding; AID 504339; Potency, µM (titrated, usually from 114 µM), inactives show at the top dose activity change, negative = inhibition, hits mostly inhibitors; O75164; further: potency means the concentration at half of the fitted maximal effect; on the % scale 0 is the no-effect control and ±100 the full control effect; nearly all actives have a fitted effect of over 50% in size
# Target sequence (O75164 whole entry, looked up, the tested form may be a part): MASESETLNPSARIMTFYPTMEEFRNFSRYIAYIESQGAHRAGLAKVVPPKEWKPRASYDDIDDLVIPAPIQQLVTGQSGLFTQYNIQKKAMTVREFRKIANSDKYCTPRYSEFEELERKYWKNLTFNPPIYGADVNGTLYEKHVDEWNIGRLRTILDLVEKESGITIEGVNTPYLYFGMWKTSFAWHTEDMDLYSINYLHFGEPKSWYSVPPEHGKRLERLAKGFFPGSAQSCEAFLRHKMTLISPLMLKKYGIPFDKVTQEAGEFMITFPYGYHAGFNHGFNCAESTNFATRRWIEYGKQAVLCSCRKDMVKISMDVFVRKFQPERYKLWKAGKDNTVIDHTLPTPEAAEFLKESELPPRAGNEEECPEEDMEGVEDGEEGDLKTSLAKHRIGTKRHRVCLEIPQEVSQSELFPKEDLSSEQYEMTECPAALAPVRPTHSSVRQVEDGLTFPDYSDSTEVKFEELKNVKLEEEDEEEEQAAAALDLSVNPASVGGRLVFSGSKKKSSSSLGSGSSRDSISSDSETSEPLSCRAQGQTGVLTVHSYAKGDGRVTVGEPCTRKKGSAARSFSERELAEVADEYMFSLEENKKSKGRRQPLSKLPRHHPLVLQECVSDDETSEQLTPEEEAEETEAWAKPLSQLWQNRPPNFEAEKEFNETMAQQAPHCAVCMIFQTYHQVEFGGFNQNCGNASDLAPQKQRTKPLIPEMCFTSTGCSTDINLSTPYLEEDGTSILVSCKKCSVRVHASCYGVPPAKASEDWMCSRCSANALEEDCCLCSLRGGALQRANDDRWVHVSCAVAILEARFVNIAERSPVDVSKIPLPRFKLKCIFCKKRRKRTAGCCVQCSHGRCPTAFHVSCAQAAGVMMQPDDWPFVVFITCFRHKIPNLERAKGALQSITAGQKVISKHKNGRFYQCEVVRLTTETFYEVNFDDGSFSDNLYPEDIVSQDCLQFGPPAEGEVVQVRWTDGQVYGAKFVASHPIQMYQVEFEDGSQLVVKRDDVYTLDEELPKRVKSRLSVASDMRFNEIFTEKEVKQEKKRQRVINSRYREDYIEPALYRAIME
# GLS inhibitor – glutaminase GLS (human) inhibition; O94925; GLS enzymatic activity, qHTS titration; Potency, µM (doses to about 45.5 µM), for inactives: at the top dose activity change, negative = inhibition, actives largely listed as inhibitors; hit rate 0.21% among 410,000; AID 624170; further: potency means the concentration at half of the fitted maximal effect; on the % scale 0 is the no-effect control and ±100 the full control effect
#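 hKGA; 45 mM KH2PO4 pH 8.2 + 0.02% Tween-20; cpd via pin tool; 1 mM Gln soln; GluOx/HRP/Amplex Red; RT 30 min; fluor. t0 & final.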
# JMJD2E inh-1 – JMJD2E demethylase inhibition by 8HQ compounds; shares compounds with BAZ2B block; JMJD2E demethylase, FDH-coupled NADH fluorescence; Potency, µM (highest dose often 57 µM), for inactives: at the highest dose activity, negative = inhibition, most hits filed as inhibitors; hit rate 89% among 130
# ME-1 growth – inhibitors of ME-1 leukemia cell proliferation, CBFb-RUNX1 project; ME-1 cell proliferation, ATP luminescence, 48 h; shares compounds with BAZ2B block; hit rate 20% among 140; Potency, µM (doses to about 56.1 µM), without a hit: at the highest dose activity change, negative = inhibition, actives largely listed as inhibitors
# JMJD2E inh-2 – confirmation of inhibitors of human JMJD2E demethylase. shares compounds with JMJD2A Tudor. Recombinant JMJD2E, FDH-coupled NADH fluorescence (FDH is formaldehyde dehydrogenase). Potency, µM (top dose mostly 56.8 µM), for the others: at the top dose activity change, negative = inhibition, most hits filed as inhibitors. hit rate 93% among 140. AID 2677
# FDH inh – blocks Pseudomonas putida formaldehyde dehydrogenase, flagging JMJD2E artifacts; shares compounds with JMJD2A Tudor; FDH enzyme assay, NADH fluorescence kinetic; Potency, µM (top dose mostly 56.7 µM), for the others: top-dose activity, negative = inhibition, most hits filed as inhibitors; hit rate 10% among 140; AID 2680
# JMJD2E MS inh – inhibitors of human JMJD2E demethylase; shares compounds with JMJD2A Tudor; hit rate 90% among 45; recombinant JMJD2E demethylation, MALDI-TOF-MS; Potency, µM, hits mostly inhibitors;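 active means compounds whose IC50 for blocking JMJD2E demethylation is below 100 µM; inconclusive means dose dependent effect but IC50 above 100 µM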
# Starred values were filed as active, the others as inactive; u = inconclusive; x = no result shown; [ ] = remark or other dose. Unless noted, the call rests on the fitted dose curve; in most records, active means well fitted curve in the direction sought with a large enough effect; inconclusive means small, poorly fitted or top-dose-only effect, or another doubt; inactive means no such curve, though single readings can be large; an effect the other way counts as inactive or inconclusive.
SMILES,HP1b chromo inh,G9a block,BAZ2B block,JMJD2A Tudor,GLS inhibitor,JMJD2E inh-1,JMJD2E inh-2,FDH inh,JMJD2E MS inh,others
CCOC(=O)c1sc(NC(=O)CSc2n[nH]c(CC(C)C)n2)nc1C,34%,-9%[59 µM],2%,-7%,-5%,x,x,x,x,
CN(Cc1ccco1)Cc1ccc(O)c2ncccc12,45%,1.4µM*,3.2µM*,-7%,-12%,3.2µM*,3.2µM*,-9%,x,
Oc1ccc(CCc2ccccc2F)c2cccnc12,x,x,x,-30%,x,10µM*,13µM*,-9%,29*,
Cc1ccc(Cl)cc1NC(=S)N(CCN(C)C)C(C)c1ccccn1 (stereo not given),21%,-26%,x,-2%,9%,x,x,x,x,ME-1 growth=-7%[25.6 µM]
O=C(CCc1nnc(Cc2cccc(C(F)(F)F)c2)o1)NCCc1ccccc1F,35%,15%,6%,-9%,-3%,x,x,x,x,
O=C(O)c1cccnc1C(=O)O,13%,3.5µM*,6.3µM*,0.89µM*,19%,x,x,x,x,ME-1 growth=-13%
Cc1cc(C)c2c(n1)nn1c(NCCCN(C)C)cc(C)nc21,25%,4%[59 µM],12%,-12%,-4%,x,x,x,x,
Oc1ccc(NCc2ccccc2F)c2cccnc12,x,x,x,50µM*,x,u,2.6µM*,-18%,19*,
Oc1cc(Nc2ccc(N3CCCCC3)cc2)cc2cccnc12,x,2%[12.7 µM],35µM*,x,x,28µM*,28µM*,-18%,34*,
O=C(NCc1cccnc1)c1ccc(-c2ccc(F)c(F)c2)c2ccoc12,x,x,x,x,6%,x,x,x,x,
CC(C)CN1C(=O)C(=O)N(CC(=O)Nc2cccc(Cl)c2Cl)C1=O,19%,7%[12.7 µM],5%,-18%,-7%,x,x,x,x,
CCc1sc(N)nc1-c1ccccc1,-10%,u,u,-36%,19%,x,x,x,x,ME-1 growth=-7%[25.6 µM]
Oc1ccc(CNc2ccccc2C(F)(F)F)c2cccnc12,x,x,x,56µM*,x,4µM*,13µM*,-18%,11*,
Nc1c(C(=O)NCC2CCCO2)sc2nc3c(c(-c4ccco4)c12)CC/C3=C\c1ccco1 (stereo not given),u,8.9µM*,8.9µM*,2µM*,u,x,x,x,x,ME-1 growth=u
O=C(CCc1ccccc1)NCC(=O)N/N=C/c1ccc(O)cc1O,35%,8%,2%,-11%,18%,x,x,x,x,
Oc1ccc(CNc2ccccn2)c2cccnc12,x,x,x,40µM*,x,7.9µM*,11µM*,-18%,33*,
Oc1ccc(CNc2ccccc2Cl)c2cccnc12,x,x,x,56µM*,x,2.5µM*,2.5µM*,-9%,27*,
Oc1ccc(CNc2ccc(F)cc2F)c2cccnc12,x,x,x,20µM*,x,2.3µM*,5.8µM*,-9%,42*,
O=C(O)c1ccc2c(c1)C1C=CCC1C(c1cc3c(cc1Br)OCO3)N2 (stereo not given),4%,-45%,-34%,-29%,15%,x,x,x,x,
O=c1[nH]c(=O)n([C@H]2C[C@H](O)[C@@H](CO)O2)cc1I,12%,-3%[59 µM],-2%,-9%,9%,x,x,x,x,
Oc1ccc(CNc2ccc(C(F)(F)F)cc2Cl)c2cccnc12,x,1.8µM*,79µM*,x,x,11µM*,11µM*,-9%,x,
NS(=O)(=O)c1ccc(N/N=C/c2ccc(C(=O)O)cc2)c([N+](=O)[O-])c1,31%,x,u,-15%,3%,x,x,x,x,
Oc1ccc(CNc2cccc(F)c2F)c2cccnc12,x,1.1µM*,40µM*,x,x,2.5µM*,2.5µM*,-9%,x,
